Reference: PubChem BioAssay AID1159580 (chemical genetic matrix, 2015)
Screen size: about 5,500 compounds; about 2,000 (36%) were called active. Another 18% or so got no clear call; they are omitted. Rule as the data show it: active = normalized growth mostly below about 0.91 (no sharp cut-off); inconclusive = no clear call, values can overlap the other calls; inactive = mostly above about 0.92. Some of the results follow.

Assay: chemical genetic growth profiling, strain panel (AID 1159580);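 also: tested at 20 µM; growth read once vehicle control cultures reached saturation at 30 °C; 1 = growth at the plate median or of vehicle wells; lower values mean less growth of the strain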
Details: growth OD
[1] = S. cerevisiae deletion strains, locus YGR078C, strain PAC10, stronger effect = lower value
[2] = S. cerevisiae deletion strains, locus YMR307W, strain GAS1, stronger effect = lower value
[3] = S. cerevisiae deletion strains, locus YNL153C, strain GIM3, stronger effect = lower value
[4] = S. cerevisiae deletion strains, locus YNL322C, strain KRE1, stronger effect = lower value
[5] = S. cerevisiae deletion strains, locus YPL055C, strain LGE1, stronger effect = lower value
[6] = S. cerevisiae deletion strains, locus YPL241C, strain CIN2, stronger effect = lower value
[7] = S. cerevisiae deletion strains, locus YAL013W, strain DEP1, stronger effect = lower value
[8] = S. cerevisiae deletion strains, locus YBR229C, strain ROT2, stronger effect = lower value
[9] = S. cerevisiae deletion strains, locus YCL061C, strain MRC1, stronger effect = lower value
[10] = S. cerevisiae deletion strains, locus YDL101C, strain DUN1, stronger effect = lower value
[11] = S. cerevisiae deletion strains, locus YDR150W, strain NUM1, stronger effect = lower value
[12] = S. cerevisiae deletion strains, locus YEL061C, strain CIN8, stronger effect = lower value
[13] = S. cerevisiae deletion strains, locus YHR030C, strain SLT2, stronger effect = lower value
[14] = S. cerevisiae deletion strains, locus YHR087W, strain rtc3, stronger effect = lower value
[15] = S. cerevisiae deletion strains, locus YJR043C, strain POL32, stronger effect = lower value
[16] = S. cerevisiae deletion strains, locus YJR075W, strain HOC1, stronger effect = lower value
[17] = S. cerevisiae deletion strains, locus YKL190W, strain CNB1, stronger effect = lower value
[18] = S. cerevisiae deletion strains, locus YLR039C, strain RIC1, stronger effect = lower value
[19] = S. cerevisiae deletion strains, locus YLR058C, strain SHM2 (second series), stronger effect = lower value
[20] = S. cerevisiae deletion strains, locus YLR085C, strain ARP6, stronger effect = lower value
[21] = S. cerevisiae deletion strains, locus YLR262C, strain YPT6, stronger effect = lower value
[22] = S. cerevisiae deletion strains, locus YML094W, strain GIM5, stronger effect = lower value
[23] = S. cerevisiae deletion strains, locus YMR219W, strain ESC1, stronger effect = lower value
[24] = S. cerevisiae deletion strains, locus YMR263W, strain SAP30, stronger effect = lower value
[25] = S. cerevisiae deletion strains, locus YNL298W, strain CLA4 (second series), stronger effect = lower value
[26] = S. cerevisiae deletion strains, locus YNR030W, strain Alg12, stronger effect = lower value
[27] = S. cerevisiae deletion strains, locus YPR135W, strain CTF4, stronger effect = lower value

Measured: normalized growth

OCc1cnc[nH]1
inactive: S. cerevisiae deletion strains, locus YAL040C, strain CLN3, stronger effect = lower value 0.98 | S. cerevisiae deletion strains, locus YCL061C, strain MRC1 (second series), stronger effect = lower value 1 | S. cerevisiae deletion strains, locus YDR363W, strain ESC2, stronger effect = lower value 1.01 | S. cerevisiae deletion strains, locus YER002W, strain NOP16, stronger effect = lower value 1.03 | [1] 1.01 | S. cerevisiae deletion strains, locus YGR229C, strain SMI1, stronger effect = lower value 0.987 | [2] 1 | [3] 1.05 | S. cerevisiae deletion strains, locus YNL175C, strain NOP13, stronger effect = lower value 1.02 | S. cerevisiae deletion strains, locus YNL197C, strain WHI3, stronger effect = lower value 1.01 | S. cerevisiae deletion strains, locus YNL224C, strain SQS1, stronger effect = lower value 1.01 | [4] 1 | S. cerevisiae deletion strains, locus YOR083W, strain WHI5 (second series), stronger effect = lower value 0.989 | [5] 1.01 | [6] 1.01

N#Cc1c(F)cccc1Oc1ccc(F)cc1
inactive: [7] 0.999 | [8] 0.957 | [9] 1.01 | [10] 0.98 | S. cerevisiae deletion strains, locus YDL134C, strain PPH21, stronger effect = lower value 0.986 | [11] 0.941 | [12] 0.966 | [1] 0.971 | [13] 0.848 | [14] 0.948 | [15] 0.999 | [16] 0.946 | [17] 0.972 | [18] 0.851 | [19] 0.979 | [20] 0.941 | [21] 0.907 | [22] 0.97 | [23] 0.971 | [24] 0.998 | [2] 0.891 | [3] 0.991 | [25] 0.928 | [4] 0.962 | [26] 0.986 | [5] 0.956 | [6] 0.978 | [27] 0.905

N#Cc1ncc(C(F)(F)F)cc1Oc1ccc(Cl)cc1
active: [7] 0.921 | [8] 0.789 | [9] 0.898 | [10] 0.868 | [11] 0.799 | [12] 0.903 | [1] 0.708 | [14] 0.745 | [15] 0.911 | [16] 0.594 | [17] 0.842 | [18] 0.694 | [19] 0.829 | [20] 0.595 | [21] 0.658 | [23] 0.814 | [3] 0.892 | [25] 0.709 | [4] 0.849 | [26] 0.737 | [5] 0.751 | [6] 0.844 | S. cerevisiae strains, strain wild type, stronger effect = lower value 0.851
inactive: [13] 0.843 | [22] 0.907 | [24] 0.913 | [2] 1.01 | [27] 0.889
